Results filed as inconclusive are left out. Active and inactive are the calls of the source. The call rests on the fitted dose curve; in most records, active means well fitted cell-killing curve with a large enough effect in the repeat runs; inconclusive means weak or mixed curves, or effect the other way; inactive means flat fitted curve, though single readings scatter.
Test: qHTS assay to identify small molecule antagonists of the androgen receptor (AR) signaling pathway using the MDA cell line - cell viability counter screen (AID 743041; further: nearly all actives have a fitted effect of over 45% in size)
Settings: MDA-kb2 viability, CellTiter-Fluor, 16 h, cells co-treated with R1881 androgen agonist; series mostly up to 70.3 µM; viability change, negative = cytotoxic: at the top concentration
Summary of the method: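 In this qHTS counter assay, fluorescence intensity after CellTiter-Fluor addition indicated viability of MDA-kb2 AR-luc cells given compounds and R1881 for 16 h at 37C.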
For `CC(C)=CC=O`, the “viability change, negative = cytotoxic” value was 3.67% [at 95 µM] (inactive). For `CC(=O)Nc1ccc(N)cc1`, the “viability change, negative = cytotoxic” value was -4.9% [at 95 µM] (inactive). With `O=S1OCCO1` the “viability change, negative = cytotoxic” value was 11.3% [at 95 µM] (inactive). In the case of `CCOC(=O)CC(=O)C(=O)OCC`, the “viability change, negative = cytotoxic” value is reported as -2.05% (inactive). With `CC(COc1ccc(C(C)(C)C)cc1)OS(=O)OCCCl` (stereo not drawn) the “viability change, negative = cytotoxic” value was -2.47% [at 95 µM] (inactive). With `CCCOC(=O)c1ccc(C(=O)OCCC)nc1` the “viability change, negative = cytotoxic” value was 1.34% (inactive). For `CCCCCCCCCCCCCCCCBr`, the “viability change, negative = cytotoxic” value was 5.44% [at 32.5 µM] (inactive). In the case of `C=CC(=C)CCCC(C)(C)OC(C)=O`, the “viability change, negative = cytotoxic” value is reported as 6.88% (inactive). For `OCC1CC=CCC1` (stereo not drawn), the “viability change, negative = cytotoxic” value was -4.37% (inactive). With `COc1cc2ncnc(Nc3ccc(F)c(Cl)c3)c2cc1OCCCN1CCOCC1` the “viability change, negative = cytotoxic” value was 5.06% (inactive). In the case of `CO[C@H]1C=CO[C@@]2(C)Oc3c(C)c(O)c4c(O)c(c5c(c4c3C2=O)=NC2(CCN(CC(C)C)CC2)N=5)NC(=O)/C(C)=C\C=C/[C@H](C)[C@H](O)[C@@H](C)[C@@H](O)[C@@H](C)[C@H](OC(C)=O)[C@@H]1C`, the Potency is reported as “inactive”. With `CCCCCC=CCC=CCCCCCCCC(=O)OCC` the “viability change, negative = cytotoxic” value was 2.82% (inactive). In the case of `COc1cc2c(N3CCN(C(=O)Nc4ccc(OC(C)C)cc4)CC3)ncnc2cc1OCCCN1CCCCC1`, the Potency is reported as 33.5 µM (active). For `CC(=O)[C@H]1CC[C@H]2[C@@H]3C=CC4=CC(=O)CC[C@@]4(C)[C@@H]3CC[C@]12C`, the “viability change, negative = cytotoxic” value was 0.31% [at 32.5 µM] (inactive). For `CCCCCCCCCCCCCCC[C@H](O)[C@@H](N)CO`, the “viability change, negative = cytotoxic” value was 2.14% (inactive). In the case of `O=C(O)c1cccnc1C(=O)O`, the “viability change, negative = cytotoxic” value is reported as -2.24% (inactive). In the case of `Oc1ccc(Nc2ccccc2)cc1`, the “viability change, negative = cytotoxic” value is reported as 11.5% (inactive). With `CC1(C)C2=CCCC(C)(C)[C@]23CC[C@H]1C3` the “viability change, negative = cytotoxic” value was -1.28% (inactive). In the case of `COC(=O)[C@@H]1CC2=CC(=O)CC[C@]2(C)[C@@]23O[C@@H]2C[C@@]2(C)[C@@H](CC[C@@]24CCC(=O)O4)[C@H]13`, the “viability change, negative = cytotoxic” value is reported as -0.315% (inactive). For `COCC(O)CO` (stereo not drawn), the “viability change, negative = cytotoxic” value was -1.04% [at 95 µM] (inactive). With `CCC(=O)OC/C=C/c1ccccc1` the “viability change, negative = cytotoxic” value was -5.54% (inactive). With `O=Cc1c(Cl)cccc1Cl` the “viability change, negative = cytotoxic” value was 3.16% [at 95 µM] (inactive). For `c1cnc2c(n1)CCCC2`, the “viability change, negative = cytotoxic” value was 7.12% (inactive). For `C[Si]1(C)O[Si](C)(C)O[Si](C)(C)O1`, the “viability change, negative = cytotoxic” value was 3.95% (inactive). With `COC(OC)(C(=O)c1ccccc1)c1ccccc1` the “viability change, negative = cytotoxic” value was -5.68% (inactive). In the case of `CC(C)CCCC(=O)O`, the “viability change, negative = cytotoxic” value is reported as -0.994% (inactive). For `CCCOCCOCCO`, the “viability change, negative = cytotoxic” value was 0.175% (inactive). For `CC1CN(c2cc3c(cc2F)c(=O)c(C(=O)O)cn3-c2ccc(F)cc2F)CCN1` (stereo not drawn), the “viability change, negative = cytotoxic” value was 1.28% (inactive). With `CC(C)(CCl)c1ccccc1` the “viability change, negative = cytotoxic” value was -2.32% (inactive). For `Nc1ccc(Cl)cc1[N+](=O)[O-]`, the “viability change, negative = cytotoxic” value was 6.33% (inactive). In the case of `CC(Cl)C(Cl)Cl` (stereo not drawn), the “viability change, negative = cytotoxic” value is reported as -1.62% (inactive). With `Cc1nc2ccccc2s1` the “viability change, negative = cytotoxic” value was 2.7% [at 95 µM] (inactive). In the case of `C=CCCCCCCCCCCCCCCCC`, the viability change, negative = cytotoxic is reported as -4.7% [at 8.47 µM] (inactive).
On the % scale 0 is the no-effect control and ±100 the full control effect; potency means the concentration at half of the fitted maximal effect.
